Source: the supplement of paper PMC3545927
The list shows a part of the results. The hit rate among all sequences tested is not known here.

Molecular target: furin, P09958
Test: furin cleavage Z-score vs untreated control; higher = more cleavage, active = 3.5 or more, inactive = 1 or less, 8 variable residues between constant flanks
Experimental: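 Multiplexed peptide-cDNA fusion cleavage assay. 8-mer variable peptides flanked by constant Cys-Ala (N-term) and Ala-Gly-Asn-Ala-Ser-Ala-Ser-Ala (C-term) and conjugated to a cDNA oligonucleotide were bead-immobilised via the N-terminus. They were treated with purified furin at a 1:10 enzyme:substrate ratio in 50 mM HEPES pH 7.5, 1 mM CaCl2, 100 mM NaCl for 7.5, 15 or 30 min. Released cDNA was counted by next-generation sequencing, and log counts versus no-furin controls were lowess-adjusted and converted to robust Z-scores.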

Sequence of furin, P09958 (P09958 whole entry): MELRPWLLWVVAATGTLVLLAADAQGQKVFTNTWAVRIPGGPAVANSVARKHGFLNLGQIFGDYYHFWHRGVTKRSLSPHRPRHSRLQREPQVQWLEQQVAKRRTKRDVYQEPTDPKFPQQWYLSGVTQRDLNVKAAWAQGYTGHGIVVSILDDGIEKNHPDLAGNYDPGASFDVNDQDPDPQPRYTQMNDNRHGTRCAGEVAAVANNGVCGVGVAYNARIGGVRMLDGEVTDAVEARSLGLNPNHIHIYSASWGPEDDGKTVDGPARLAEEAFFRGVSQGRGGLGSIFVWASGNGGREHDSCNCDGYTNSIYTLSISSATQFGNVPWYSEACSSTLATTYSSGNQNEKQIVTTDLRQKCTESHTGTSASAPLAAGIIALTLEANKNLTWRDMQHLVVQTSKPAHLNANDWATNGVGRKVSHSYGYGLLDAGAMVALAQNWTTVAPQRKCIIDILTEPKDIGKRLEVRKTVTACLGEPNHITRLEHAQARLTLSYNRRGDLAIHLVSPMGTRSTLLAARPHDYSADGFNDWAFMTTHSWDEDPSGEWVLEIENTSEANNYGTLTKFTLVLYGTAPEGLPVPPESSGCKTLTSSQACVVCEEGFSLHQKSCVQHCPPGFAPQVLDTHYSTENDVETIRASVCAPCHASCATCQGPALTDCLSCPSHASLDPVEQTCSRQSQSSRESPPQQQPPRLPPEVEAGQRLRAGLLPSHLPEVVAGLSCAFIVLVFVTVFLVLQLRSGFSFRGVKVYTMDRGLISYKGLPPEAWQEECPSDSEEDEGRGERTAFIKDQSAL

Sequence | furin cleavage Z-score (7.5 min) | furin cleavage Z-score (15 min) | furin cleavage Z-score (30 min)
CAVRLRAYMNAGNASASA [HC929] | 0.615 (inactive) | -1.18 (inactive) | 1.3
CAYKVLVLNPAGNASASA [HC785] | 1.85 | -0.276 (inactive) | -1.39 (inactive)
CARSKRDEKLAGNASASA [FS-2810] | 3.32 | 5.67 (active) | 5.15 (active)
CARSKRDPDLAGNASASA [FS-2087] | -0.408 (inactive) | 0.763 (inactive) | 0.503 (inactive)
CARSKRPSTDAGNASASA [FS-2606] | -0.273 (inactive) | 0.303 (inactive) | 0.307 (inactive)
CARSKRYVHLAGNASASA [FS-2381] | 2.83 | 5.52 (active) | 7.4 (active)
CARSKRRWAPAGNASASA [FS-2307] | 0.891 (inactive) | 0.79 (inactive) | 2.12
CARSKKPKGLAGNASASA [FS-3082] | 0.217 (inactive) | -0.722 (inactive) | -1.55 (inactive)
CARSKRDSTYAGNASASA [FS-3169] | 6.51 (active) | 7.64 (active) | 7.09 (active)
CARSKRDYTPAGNASASA [FS-1928] | 6.07 (active) | 5.96 (active) | 6.83 (active)
CARSGRDSGYAGNASASA [FS-2303] | -0.464 (inactive) | -0.846 (inactive) | -1.58 (inactive)
CAKALGLLQTAGNASASA [HC1026] | -0.0968 (inactive) | 0.32 (inactive) | -1.95 (inactive)
CAEQGMMLAEAGNASASA [HC1020] | 0.411 (inactive) | 0.355 (inactive) | -0.0666 (inactive)
CAGLLRFCALAGNASASA [HC619] | -0.221 (inactive) | -0.963 (inactive) | 0.576 (inactive)
CARTKRFVSEAGNASASA [FS-3106] | 7.52 (active) | 9.36 (active) | 7.54 (active)
CARTKRNAKIAGNASASA [FS-2384] | 8.15 (active) | 8.32 (active) | 7.88 (active)
CARNQRDAWIAGNASASA [FS-2731] | -0.28 (inactive) | -0.224 (inactive) | -0.1 (inactive)
CARGARLVSEAGNASASA [FS-1708] | 0.305 (inactive) | -0.752 (inactive) | 0.671 (inactive)
CARTKRKPSIAGNASASA [FS-2612] | 0.358 (inactive) | -0.0194 (inactive) | 0.82 (inactive)
CARIPREVSEAGNASASA [FS-2031] | 7.41 (active) | 8.89 (active) | 7.69 (active)
CARPWKSVSEAGNASASA [FS-2060] | -0.467 (inactive) | 0.327 (inactive) | 1.73
CAVVCCSLSYAGNASASA [HC2045] | 0.285 (inactive) | 2.15 | 0.578 (inactive)
CARTKRFLSYAGNASASA [FS-2826] | 4.24 (active) | 5.3 (active) | 6.61 (active)

Sequence | furin cleavage Z-score (7.5 min) | furin cleavage Z-score (15 min) | furin cleavage Z-score (30 min)
CARGLDVSVIAGNASASA [HC870] | 1.35 | -0.274 (inactive) | -0.641 (inactive)
CAAPGERPSGAGNASASA [HC912] | -0.474 (inactive) | 0.136 (inactive) | -0.967 (inactive)
CANLVYSTTSAGNASASA [HC1388] | 1.17 | -0.567 (inactive) | 1.86
CATTPCSFSWAGNASASA [HC1887] | -1.16 (inactive) | -1.65 (inactive) | 0.982 (inactive)
CAKVPAAYAAAGNASASA [HC780] | 0.0632 (inactive) | -0.0412 (inactive) | -3.37 (inactive)
CARARRTTIYAGNASASA [FS-3151] | -0.153 (inactive) | 1.46 | 4.35 (active)
CARARRDDPHAGNASASA [FS-2888] | 5.71 (active) | 7.99 (active) | 5.78 (active)
CARARRTLGHAGNASASA [FS-1684] | 6.43 (active) | 8.11 (active) | 7.53 (active)
CALTKRLKRHAGNASASA [FS-689] | 12.6 (active) | 12.3 (active) | 9.95 (active)
CAYTTGPCTPAGNASASA [HC1193] | -1.22 (inactive) | 0.109 (inactive) | -1.36 (inactive)
CALSPGALVVAGNASASA [HC1104] | -0.255 (inactive) | 1.25 | 0.572 (inactive)
CAVVCNSMSYAGNASASA [HC98] | -1.2 (inactive) | 0.223 (inactive) | -0.488 (inactive)
CAEGVFTGLTAGNASASA [HC940] | -0.801 (inactive) | 0.108 (inactive) | -0.239 (inactive)
CAEGVTSTWVAGNASASA [HC2176] | 0.155 (inactive) | -0.512 (inactive) | 0.24 (inactive)
CAGPVIQMYTAGNASASA [HC708] | -1.34 (inactive) | -0.0874 (inactive) | 0.0794 (inactive)
CAEAKRGSSSAGNASASA [FS-2476] | -2.29 (inactive) | -0.0771 (inactive) | 0.074 (inactive)
CARARRTKRHAGNASASA [FS-1255] | 11.2 (active) | 11.8 (active) | 8.26 (active)
CARKQRKKKAAGNASASA [FS-1262] | 0.332 (inactive) | 1.6 | 1.96
CARSQRRKKAAGNASASA [FS-865] | 4.39 (active) | 4.99 (active) | 5.15 (active)
CALRKRRKRKAGNASASA [FS-1030] | 10.7 (active) | 11.4 (active) | 9.12 (active)
CAFSQRRKRRAGNASASA [FS-775] | 6.61 (active) | 5.92 (active) | 6.42 (active)
CARSQPRGRRAGNASASA [HC188] | 4.16 (active) | 5.3 (active) | 4.87 (active)
